Source: PubChem (several laboratories)
Her2 expr inh = inhibitors of human Her2 kinase expression | actives 0.69% (n = 65,000) | P04626 | HER2 level % of control, % at 10 µM | SKBR-3 HER2 protein level, AlphaScreen, 18-24 h; hits give low values;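 active = HER2 level under 5% of the carrier-only control; inconclusive = no clear call, values can overlap the other calls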;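 note: 100% = DMSO carrier and 0% = 500 nM PU-H71 HSP90 inhibitor; lower value means stronger loss of Her2 protein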
SKBR3 24h inh = SK-BR-3 proliferation inhibitors. viability, % at 10 µM. SK-BR-3 viability, CellTiter-Glo ATP luminescence, 24 h; hits give low values. AID 847. actives 0.47% (n = 41,000);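 active = viability at or below the median of all test compounds minus 3 SD, in both replicates if run twice, cut at about 45% in these data; inconclusive = duplicate replicates that disagree with each other; inactive = viability above that cutoff in every replicate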;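 note: 100% = median untreated cell wells and 0% = median positive control drug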
Jurkat viability = cytotoxic compounds reducing Jurkat cell viability. Jurkat E6.1 viability, ATP luminescence, 48 h. inhibition, % at 4 µM. actives 1.2% (n = 56,000);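 active = inhibition above the mean inhibition of all tested compounds plus 3 SD, cut at about 28% in these data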
* = called active by the depositor; u = inconclusive; x = no result given. A selection: hits, their analogues and other compounds. The true share with any hit is near 1.9%.

SMILES | Her2 expr inh | SKBR3 24h inh | Jurkat viability
CCCCNc1ncnc2c1cnn2-c1ccc(Cl)cc1 | 58.7 | x | 86.1*
Nc1nncn1C(=O)CCCOc1ccc(Cl)cc1Cl | 88.0 | 84.6 | 4.9
Nc1cc(C2CCCC2)nn1-c1ccccc1 | 105.0 | 89.2 | x
Cc1cc(N2CCCC2=O)cc(C)c1CN1C(=O)c2ccccc2C1=O | 102.1 | 76.6 | 1.2
COc1ccc(NS(=O)(=O)c2cc(OC)ccc2NC(=O)c2cc(C)oc2C)cc1 | 65.4 | x | 94.0*
CC(C(=O)Oc1ccc2c(c1)OCO2)N1C(=O)c2ccccc2C1=O (stereo unspecified) | 103.5 | 35.5* | x
CCOC(=O)CS(=O)(=O)c1nc(-c2ccc(F)cc2)cc(C(F)(F)F)n1 | -17.6* | 25.8* | 34.2*
COCc1nnc(NC(=O)c2ccc(S(=O)(=O)N(C)C3CCCCC3)cc2)o1 | 106.1 | 26.6* | 10.0
CCc1nn(C(C)C(=O)N2CCc3ccccc3C2)c(=O)c2cc3occc3n12 (stereo unspecified) | 89.3 | x | -2.3
COc1nc2c(C)cccc2cc1-c1noc(-c2ccncc2)n1 | 195.5 | 103.9 | 3.9
O=C(Nc1ccc(SC(F)F)cc1)c1ccc2nccnc2c1 | 169.9 | 75.0 | 32.3*
COC(=O)c1[nH]c2c(c1C)C(=O)CC(c1cc(OC)ccc1OC)C2 (stereo unspecified) | 44.5 | x | 82.5*
CCNc1nc(NC(C)C)nc(NS(=O)(=O)c2ccc(Cl)cc2)n1 | 105.2 | 42.4* | 9.1
COCC(C)NC(=O)CCS(=O)(=O)c1nc(-c2ccc(OC)cc2)cc(C(F)(F)F)n1 (stereo unspecified) | -19.6* | u | 6.2
CCCCCCn1c(CN2CCN(C(=O)OCC)CC2)nc2c1c(=O)n(C)c(=O)n2C | 138.9 | 66.5 | -2.4
CC(=O)N(Cc1ccc2c(c1)OCO2)C1CC(=O)N(CCc2ccccc2)C1=O (stereo unspecified) | 95.9 | x | -4.5
CN(Cc1ccccc1)S(=O)(=O)c1ccc2[nH]cc(C(=O)NCC3CCCO3)c(=O)c2c1 (stereo unspecified) | 110.8 | x | -2.8
Clc1ccc(-n2ncc3c(NCCCn4ccnc4)ncnc32)cc1 | 97.7 | 79.7 | x
COc1ccc(OC)c(C(c2nnnn2CCC(C)C)N2CCN(C(=O)c3ccco3)CC2)c1 (stereo unspecified) | 115.8 | 110.5 | -2.7
COc1nc(-c2ccccc2)cc(C(F)(F)F)n1 | 91.9 | 91.5 | 5.0
C=CCn1c(SCC(=O)Nc2ccc3c(c2)OCO3)nnc1-c1ccccc1O | 97.2 | 89.9 | -5.5
CN1CCN(c2nc(-c3cccnc3)nc3ccccc23)CC1 | 113.0 | x | 5.0
C=CCc1cccc2cc(C(=O)N(C)C)c(=O)oc12 | 112.5 | 104.3 | 0.9
CC(OC(=O)c1cccc(NS(C)(=O)=O)c1)C(=O)Nc1ccc(N2CCOCC2)cc1 (stereo unspecified) | 96.7 | x | 1.8
Fc1ccc(-c2cc(C(F)(F)F)nc(N3CCCCC3)n2)cc1 | 106.0 | 80.2 | x
SMILES | Her2 expr inh | SKBR3 24h inh | Jurkat viability
Cc1cc(Nc2ccc(C)c(Br)c2)n2nc(C)nc2n1 | 89.3 | x | -1.2
Cn1cc(/C=N/n2cnc3scc(-c4ccc(Cl)cc4)c3c2=O)c2ccccc21 | 89.3 | x | 95.5*
Cn1c(=O)c(=O)n(C)c2cc(S(=O)(=O)N3CCc4ccccc43)ccc21 | 78.2 | 91.6 | -1.6
Cn1c2ccccc2c2cnn(CC(=O)N3CCN(c4ncccn4)CC3)c(=O)c21 | 96.3 | x | 9.0
Cc1oc(-c2ccccc2F)nc1CS(=O)(=O)CC(=O)NCc1ccco1 | 87.1 | x | -2.6
CCc1cc2c(=O)n(Cc3ccco3)c(SCC(=O)N3CCCc4ccccc43)nc2s1 | 41.2 | x | 2.4
c1ccc(-c2noc(-c3ccc4c(c3)OCO4)n2)nc1 | 100.1 | 83.9 | 41.0*
CCOC(=O)CS(=O)(=O)c1nc(-c2ccccc2)cc(C(F)(F)F)n1 | -27.2* | u | 54.8*
CN(c1ccccc1C(=O)O)S(C)(=O)=O | 138.8 | 111.8 | -2.0
COC(=O)c1ccccc1NC(=O)c1noc2c1CC(C(C)(C)C)CC2 (stereo unspecified) | 105.5 | 90.4 | -2.7
COc1ccc(CN(C(=O)CSc2nnc(-c3ccc(F)cc3)o2)c2ccc(F)cc2)cc1 | 93.7 | 63.3 | -5.4
CCOC(=O)c1[nH]c(C)c(C(=O)Nc2ccc(F)cc2)c1C | 73.6 | x | 8.1
COc1ccc(C2=NOC(C(=O)NCc3ccc(F)cc3)C2)cc1OC (stereo unspecified) | 71.1 | x | 93.3*
O=C(Nc1ccc(N2CCCCC2)c(Cl)c1)c1cccnc1 | 95.6 | x | 32.9*
O=S(=O)(NC1CCCC1)c1cccc(S(=O)(=O)N2CCC(n3nnc4ccccc43)CC2)c1 | 86.6 | 79.5 | 10.4
CCCc1cc(N2CCCC(C(=O)NCC)C2)n2ncnc2n1 (stereo unspecified) | 101.9 | 83.9 | -5.3
COc1cc(C2/C(=C(/O)c3ccc(F)cc3)C(=O)C(=O)N2CCCC(=O)O)ccc1O (stereo unspecified) | 56.6 | 66.3 | -3.3
CCOC(=O)c1[nH]c(C)c(C(=O)Nc2ccc(C)c(C)c2)c1C | 74.9 | x | 13.2
Cn1nc(-c2ccc(OCC(=O)NCC3CCCO3)cc2)c2ccccc2c1=O (stereo unspecified) | 99.0 | 91.4 | 25.9
CCOc1ccccc1N1CCN(Cc2ccc(OC)c(OC)c2OC)CC1 | 69.4 | 99.2 | 8.3
CC(C(=O)OCC(=O)Nc1ccc2c(c1)OCO2)N1C(=O)c2ccccc2C1=O (stereo unspecified) | 99.1 | x | -4.7
c1ccc(-c2noc(-c3ccc4ccccc4c3)n2)nc1 | 61.8 | 110.7 | 12.8
CCc1cc2c(=O)n(Cc3ccco3)c(SCc3c(C)noc3C)nc2s1 | 39.7 | x | 88.2*
O=C(O)C1C2C=CC(O2)C1C(=O)NCCCn1ccnc1 (stereo unspecified) | 102.2 | 74.2 | -7.3
CCN(CC)c1nc(N)nc(NS(=O)(=O)c2ccc(Cl)cc2)n1 | 91.9 | x | 9.7
SMILES | Her2 expr inh | SKBR3 24h inh | Jurkat viability
COC(=O)c1ccc2c(c1)S(=O)(=O)NC(=NCc1ccco1)S2 | 95.3 | x | -2.1
COc1ccc(C)c(S(=O)(=O)Nc2ccc(OCC(=O)O)cc2)c1 | 82.8 | x | -3.9
CCOC(=O)c1[nH]c(C)c(C(=O)Nc2ccc(C)cc2C)c1C | 34.0 | x | 92.8*
CCCn1c(SCC(=O)Nc2cccc(C)n2)nnc1-c1ccco1 | -22.9* | 87.7 | -1.1
CCCc1cc(=O)n2[nH]c(NCc3c(F)cccc3Cl)nc2n1 | 83.5 | 84.1 | 0.6
CCOC(=O)CS(=O)(=O)c1ccc2ccccc2c1 | 86.9 | 104.9 | x
Cc1ccc(O)c(NC(=O)CCC2CCCCC2)c1 | 96.4 | 108.9 | 39.4*
CCOCCCNC(=O)C(NC(=O)CC1NC(=O)NC1=O)c1ccc(Cl)cc1 (stereo unspecified) | 97.7 | 43.9* | x
O=C(Nc1ccc2c(c1)OCO2)c1ccc(CN2CCOCC2)cc1 | 80.9 | 92.3 | 2.8
Cc1sc(NC(=O)CSc2nnc(-c3ccc(F)cc3)o2)c(C#N)c1C | 106.7 | 94.0 | 8.0
Cc1ccc(-c2nnc(N3CCOCC3)c3ccccc23)cc1S(=O)(=O)NCC1CCCO1 (stereo unspecified) | 96.8 | x | 5.3
Cc1nn(-c2ccccc2)c(C)c1C(=O)OCC(=O)c1c(N)n(CC(C)C)c(=O)n(C)c1=O | 92.5 | x | 37.6*
COc1ccc(NS(=O)(=O)c2cc(C(=O)O)ccc2C)cc1 | 127.0 | x | -0.4
Cc1cccc(Cn2c(=O)n(CCCC(=O)NCc3ccco3)c(=O)c3ccccc32)c1 | 72.6 | 83.3 | 71.0*
Cc1ccc(N2C(=O)CSC2c2cccnc2)cc1F (stereo unspecified) | 71.8 | 72.1 | 6.0
Cn1c(=O)c(C(=S)NC(=O)C2CC2)c(N)n(Cc2ccccc2)c1=O | 74.7 | x | -1.9
